Data taken from PubChem BioAssay (NCATS).

Test: qHTS profiling of the MIPE4 collection as inhibitors of Plasmodium falciparum (DD2) proliferation (Rep 2) (AID 743346)
Settings: P. falciparum Dd2 in erythrocytes, SYBR Green DNA, 72 h; at 28.5 µM unless noted
Source text: Plasmodium falciparum is a virulent malarial parasite that kills 1-2 million people worldwide each year. Transmitted by mosquitoes, the sporozoite form of the parasite enters the blood stream to infect hepatocytes, where they become merozoites that infect red blood cells (erythrocytes). Within erythrocytes, merozoites begin a […] cycle of growth and division, after which the parasite is released to infect new red blood cells. Gametocytes, which form within erythrocytes as well, circulate in the bloodstream and are ingested by the mosquito, thereby completing the life cycle. To profile malarial isolates for differential chemical responses and to identify inhibitors of malarial growth, an assay that measures P. falciparum growth and replication within erythrocytes was employed. This assay uses a DNA binding fluorescent dye (SYBR Green) to detect parasite DNA following cell lysis. Because mature erythrocytes lack DNA, only Plasmodium-derived DNA is detected.
The SYBR Green viability assay was adapted from a method described previously (Plouffe et al., 2008). For screening 3 ul culture medium was dispensed into 1536 well black clear bottom plates (Aurora Biotechnologies) using a Multidrop Combi (Thermo Fisher Scientific Inc.), 23 nL compounds in DMSO were added by a pin tool (Kalypsys), and 5 ul of erythrocytes infected with P. falciparum (0.3% parasitemia, 2.5% hematocrit final concentration) were added. The plates were incubated at 37 C in a humidified incubator in 5% CO2 for 72 h, and 2 ul lysis buffer (20 mM Tris HCl, 10 mM EDTA, 0.16% saponin, 1.6% triton X, 10X SYBR Green I supplied as 10,000X […] by Invitrogen) was added to each well. The plates were mixed for 25 sec with gentle shaking and incubated overnight at room temperature in the dark. The following morning, fluorescence intensity at 485(14) nm excitation and 535(25) nm emission wavelengths was measured on an EnVision (Perkin Elmer) plate reader. Plate reads were normalized relative to the control inhibitor (0.29 uM artemisinin) and vehicle (DMSO) wells present on each plate and then corrected by an algorithm using vehicle-only control plates at the beginning and end of the compound plate stack.
`CCCc1nc(C)c2c(=O)[nH]c(-c3cc(S(=O)(=O)N4CCN(CC)CC4)ccc3OCC)nn12` showed a parasite growth, % of control (lower = inhibition) of 33.2%. Work on `N=C(N)c1ccc(OCCCCCOc2ccc(C(=N)N)cc2)cc1` yielded a parasite growth, % of control (lower = inhibition) of 15.7%. Work on `Cc1ccc(S(=O)(=O)N[C@@H](Cc2ccccc2)C(=O)CCl)cc1` yielded a parasite growth, % of control (lower = inhibition) of 79.2%. In the case of `CNC1CCCN(c2c(F)cc3c(=O)c(C(=O)O)cn(C4CC4)c3c2OC)C1` (stereo not given), the parasite growth, % of control (lower = inhibition) is reported as 8.93%. In the case of `CC(C)(C)C(=O)OCOP(=O)(COCCn1cnc2c(N)ncnc21)OCOC(=O)C(C)(C)C`, the parasite growth, % of control (lower = inhibition) is reported as 97.4%. Work on `CCOC(=O)[C@H](CCc1ccccc1)N[C@H]1CS[C@H](c2cccs2)CN(CC(=O)O)C1=O` yielded a parasite growth, % of control (lower = inhibition) of 6.49%. Compound `CC(N)C12CC3CC(CC(C3)C1)C2` (stereo not given) has a parasite growth, % of control (lower = inhibition) of 32.1%. Work on `CC[C@H](C)C(=O)O[C@H]1C[C@@H](C)C=C2C=C[C@H](C)[C@H](CC[C@@H]3C[C@@H](O)CC(=O)O3)[C@H]21` yielded a parasite growth, % of control (lower = inhibition) of 83.7%. Compound `COC(=O)Nc1nc2ccc(C(=O)c3ccccc3)cc2[nH]1` has a parasite growth, % of control (lower = inhibition) of 71%. `CCn1cc(C(=O)O)c(=O)c2cc(F)c(N3CCN(C)CC3)cc21` gave a parasite growth, % of control (lower = inhibition) of 52.8%. Work on `CNC(=O)c1cc(Oc2ccc(NC(=O)Nc3ccc(Cl)c(C(F)(F)F)c3)cc2)ccn1` yielded a parasite growth, % of control (lower = inhibition) of 33%. In the case of `O=C(O)C1CCCN(CCC=C(c2ccccc2)c2ccccc2)C1` (stereo not given), the parasite growth, % of control (lower = inhibition) is reported as 72.1%. Compound `N[C@@H](C(=O)N[C@@H]1C(=O)N2C(C(=O)O)=C(Cl)CS[C@H]12)c1ccccc1` has a parasite growth, % of control (lower = inhibition) of 115%. `C[C@@H](CN1CC(=O)NC(=O)C1)N1CC(=O)NC(=O)C1` showed a parasite growth, % of control (lower = inhibition) of 105%. In the case of `CN(C)CCc1c[nH]c2ccc(CS(=O)(=O)N3CCCC3)cc12`, the parasite growth, % of control (lower = inhibition) is reported as 86.7%. Work on `CCOC(=O)c1ccc(C#Cc2ccc3c(c2)C(C)(C)CCS3)nc1` yielded a parasite growth, % of control (lower = inhibition) of 29.1%. For `CN1CCCC(n2nc(Cc3ccc(Cl)cc3)c3ccccc3c2=O)CC1` (stereo not given), the parasite growth, % of control (lower = inhibition) was 7.67%. Work on `CCOc1cc(N)c(Cl)cc1C(=O)NCC1CN(Cc2ccc(F)cc2)CCO1` (stereo not given) yielded a parasite growth, % of control (lower = inhibition) of 178%. Compound `CCOC(=O)[C@H](CCc1ccccc1)N[C@H]1CCc2ccccc2N(CC(=O)O)C1=O` has a parasite growth, % of control (lower = inhibition) of 22.6%. Compound `Cc1onc(-c2ccccc2Cl)c1C(=O)N[C@@H]1C(=O)N2[C@@H]1SC(C)(C)[C@@H]2C(=O)O` has a parasite growth, % of control (lower = inhibition) of 79%. `O=c1cc(O)c(Cl)c[nH]1` showed a parasite growth, % of control (lower = inhibition) of 20.4%. For `CC(C)OC(=O)C(C(=O)OC(C)C)=C1SC=CS1`, the parasite growth, % of control (lower = inhibition) was 72.6%. With `Cc1nnc(NS(=O)(=O)c2ccc(N)cc2)s1` the parasite growth, % of control (lower = inhibition) was 8.26%. Compound `Cc1noc(NS(=O)(=O)c2ccc(N)cc2)c1C` has a parasite growth, % of control (lower = inhibition) of 103%. For `COC(c1ccccc1)(c1ccccc1)[C@H](Oc1nc(C)cc(C)n1)C(=O)O`, the parasite growth, % of control (lower = inhibition) was 81.2%. In the case of `CCCCS(=N)(=O)CCC(N)C(=O)O` (stereo not given), the parasite growth, % of control (lower = inhibition) is reported as 193%. With `Nc1nc(F)nc2c1ncn2[C@@H]1O[C@H](CO)[C@@H](O)[C@@H]1O` the parasite growth, % of control (lower = inhibition) was 12%. For `O=P(O)(O)C(O)(Cc1cccnc1)P(=O)(O)O`, the parasite growth, % of control (lower = inhibition) was 80.5%. In the case of `COc1cc2c(Nc3ccc(Br)cc3F)ncnc2cc1OCC1CCN(C)CC1`, the parasite growth, % of control (lower = inhibition) is reported as 12.4%. With `CN(Cc1cc(Br)cc(Br)c1N)C1CCCCC1` the parasite growth, % of control (lower = inhibition) was 25.7%. For `COc1cc([C@@H]2c3cc4c(cc3[C@H](O)[C@H]3COC(=O)[C@H]23)OCO4)cc(OC)c1OC`, the parasite growth, % of control (lower = inhibition) was 10.2%. `Cn1c(=O)c2c(ncn2CC(O)CO)n(C)c1=O` (stereo not given) gave a parasite growth, % of control (lower = inhibition) of 96.6%. `CNS(=O)(=O)CCc1ccc2[nH]cc(C3CCN(C)CC3)c2c1` showed a parasite growth, % of control (lower = inhibition) of 92.8%. `COc1ccc2c(c1)c(CC(=O)OCC(=O)O)c(C)n2C(=O)c1ccc(Cl)cc1` showed a parasite growth, % of control (lower = inhibition) of 68.6%. For `CN1CCN(c2c(F)cc3c(=O)c(C(=O)O)cn4c3c2OCN4C)CC1`, the parasite growth, % of control (lower = inhibition) was 77.3%. With `NNC(=O)c1ccncc1` the parasite growth, % of control (lower = inhibition) was 8.5%. `COc1nc(N)nc2c1ncn2[C@@H]1O[C@H](CO)[C@@H](O)[C@@H]1O` showed a parasite growth, % of control (lower = inhibition) of 37.8%. In the case of `Cn1nnc2c(C(N)=O)ncn2c1=O`, the parasite growth, % of control (lower = inhibition) is reported as 120%. Compound `Nc1[nH]c(=O)ncc1F` has a parasite growth, % of control (lower = inhibition) of 158%. `CC(C)C[C@H](NC(=O)[C@H](CCc1ccccc1)NC(=O)CN1CCOCC1)C(=O)N[C@@H](Cc1ccccc1)C(=O)N[C@@H](CC(C)C)C(=O)[C@@]1(C)CO1` showed a parasite growth, % of control (lower = inhibition) of 9.09%.
